Sequences and labels used below:
B1: VH:VL chains; a variant is named by its letters at X, in order (parent)
chain 1: QVQLVQSGAEVKKPGASVKVSCKASGYTFTDYXMHWVRQAPGQGLEWMGXVNPNXXXTTYNQKFEGRVTMTTDTSTSTAYMELRSLRSDDTAVYYCARXNXLDXWGQGTTVTVSS
chain 2: DIQMTQSPSSLSASVGDRVTITCSVSSSVSSIYLHWYQQKPGKAPKLLIYSTSNLASGVPSRFSGSGSGTDFTLTISSLQPEDFATYYCQVYSGYPLTFGGGTKVEIK

This is one part of the list. How many sequences the whole screen found active is unknown.

Variants of B1 are the subject of this assay. Briefly: yeast display scFab, FACS + sequencing. The following applies: with MET. In outline: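 A yeast surface library of scFab variants carrying heavy-chain CDR mutations went through two magnetic enrichment rounds on Protein A beads coated with HGFR-Fc, then FACS. For sorting, cells were labelled for 3 h at room temperature with 1 nM HGFR-Fc and anti-Myc in PBSB containing 1% milk, and the top 50% of antigen-positive cells were gated. Input and round-3 sorted populations were deep sequenced in two replicates. A sequence was called an antigen binder if it appeared in both antigen-positive samples and a non-binder if it appeared only in the input.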
For the variant SAERSAAF, the antigen binding call was “no binding”.
On to DAGGASSA, for which the antigen binding call is recorded as “no binding”.
Turning to SEEEGSGV, the antigen binding call is listed as “no binding”.
In the case of YRERGALS, the antigen binding call is recorded as “binds”.
In the case of YRGGDYSV, the antigen binding call was “no binding”.
Take YTTGGYLV: the antigen binding call was “no binding”.
For YEGGGDLV the value was “no binding”.
Take YRGGGYLV: the antigen binding call is recorded as “binds”.
On to YRGGDYLV, for which the antigen binding call is given as “binds”.
For the variant YRGGDDLV, the antigen binding call is “no binding”.
With DETEGDVF, the antigen binding call was “no binding”.
Turning to VKGEGDVY, the antigen binding call is on record as “no binding”.
As for VEERDDWF, the antigen binding call was “no binding”.
With SRGGGALD the entry was “binds”.
For SRGKGDAD, the antigen binding call is recorded as “no binding”.
As for SRGKGALD, the antigen binding call is “binds”.
On to SRGGSALA, for which the antigen binding call is recorded as “binds”.
Consider SETGAALD, for which the antigen binding call was “no binding”.
In the case of SRGGDDVA, the antigen binding call is given as “no binding”.
For SRGGAAWA the value was “no binding”; for SEARSALA, “binds”.
Consider SAGGGAGD, for which the antigen binding call is reported as “no binding”.
In the case of SEARSDLA, the antigen binding call is given as “no binding”.
For SEARSSLA, the antigen binding call is given as “no binding”.
In the case of DGGRGDGA, the antigen binding call is “no binding”.
For AKTGNDVA, the antigen binding call was “no binding”.
With YRAGDALD the entry was “binds”.
Turning to DRAGDALD, the antigen binding call was “binds”.
DRREDALD: the antigen binding call is reported as “binds”.
As to YRAEGALD, the antigen binding call was “binds”.
Turning to DTTGSALD, the antigen binding call is “no binding”.
Take DRAGDSLD: the antigen binding call is given as “no binding”.
With DAGAADVV the entry was “no binding”; with DRGGDDVD, “no binding”.
Regarding YRRRGVAD, the antigen binding call was “binds”.
For YATAADAD the value was “no binding”; for YTGGNDAD, “no binding”.
For AREGDAGD the value was “no binding”.
Consider AARADSAD, for which the antigen binding call was “no binding”.
On to VGGGGAAD, for which the antigen binding call is “no binding”.
For VRRRGAAD, the antigen binding call is listed as “binds”.
With YRAGGDAD the entry was “binds”; with ARRTDVAD, “binds”.
Regarding FERRAFGY, the antigen binding call is “no binding”.
Take YRRGGAAD: the antigen binding call is given as “binds”.
On to YRRKGDAD, for which the antigen binding call is “no binding”.
With YRRRGDAD, the antigen binding call is listed as “binds”.
For YRRRGAAD the value was “binds”.
For AAARNFLF chain 1 V68I the value was “no binding”; for SEARSSAS, “no binding”; for DEGGTDSF, “no binding”.
For VKGASDVV the value was “no binding”.
As for DTGGGAGA, the antigen binding call is on record as “no binding”.
In the case of VRGRGFAA, the antigen binding call is “no binding”.
YRGRGYAA: the antigen binding call is listed as “binds”.
Turning to YKGRGYAA, the antigen binding call is given as “binds”.
As to YRGKGYAA, the antigen binding call is “binds”.
As to VRGRGYAA, the antigen binding call is listed as “binds”.
VRGTGYAS: the antigen binding call is recorded as “no binding”.
As to YKGRGYVA, the antigen binding call is reported as “no binding”.

The values above are taken from the emibetuzumab library of Makowski et al. (2022).
